Bioassay records from PubChem.
IL1B secr inh = qHTS for Inhibitors of Inflammasome Signaling: IL-1-beta AlphaLISA Primary Screen. THP-1 LPS/ATP IL-1B secretion, AlphaLISA, 16 h; stronger effect = lower value. activity change, % at 57.5 µM. 360,000 compounds, 4.7% hits. AID 743279, 2014; in the data active means activity change below about -50%; inconclusive means mostly about -30% to -49%; further: on the % scale 0 is the no-effect control and ±100 the full control effect
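THP-1 cells pretreated 1 hr with compounds (up to 57.5 uM final), then stimulated with LPS (250 ng/mL final) plus ATP (1.25 mM final); secreted IL-1B measured by AlphaLISA after 16 hr, decreased signal indicating inhibition.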
DT40 TDP1 CPT = qHTS for Inhibitors of human tyrosyl-DNA phosphodiesterase 1 (TDP1): qHTS in cells in presence of CPT. Potency, µM (titrated, usually from 46.2 µM), for inactives: at the top dose activity change, negative = growth inhibition, actives largely listed as inhibitors. chicken DT40 Tdp1-/-;hTDP1 cells + 20 nM CPT, ATP luminescence, 48 h. 420,000 compounds, 12% hits; further: potency means the concentration at half of the fitted maximal effect; on the % scale 0 is the no-effect control and ±100 the full control effect; nearly all actives have a fitted effect of over 55% in size
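Chicken DT40 Tdp1-/- cells stably complemented with human TDP1 were seeded at 400 cells/well in medium containing 20 nM camptothecin, exposed to pin-transferred compounds, and grown at 37 °C for at least 48 hr. Viability was read as ATP luminescence.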
HepG2 viability = qHTS for Inhibitors of TGF-b: Cytotox Counterscreen | HepG2 CAGA-GFP viability, ATP luminescence, 18 h | Potency, µM (top dose mostly 46.1 µM), inactives show at the top dose activity change, negative = cytotoxicity, usual class: cytotoxic | 410,000 compounds, 0.76% hits; further: potency means the concentration at half of the fitted maximal effect
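CellTiter-Glo luminescence gave cytotoxicity after 18 hours at 37 degrees C. The cells were HepG2 CAGA-GFP in 1% FBS DMEM, stimulated with 500 pg/mL TGF-beta after compound addition. %Activity was normalised to no-cell wells (complete cell-killing) and DMSO (no toxicity), and curves were fitted and classified.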
S-ASM inh = Inhibitors of Secretory Acid Sphingomyelinase (S-ASM): qHTS | 340,000 compounds, 0.006% hits | placental ASM, HMU-PC fluorogenic substrate, 60 min | Potency, µM (doses to about 57.5 µM), inactives show at the top dose activity change, negative = inhibition, usual class: inhibitors | Sphingomyelin phosphodiesterase (Homo sapiens), P17405; further: potency means the concentration at half of the fitted maximal effect
Target sequence (P17405 47-631 limits assumed): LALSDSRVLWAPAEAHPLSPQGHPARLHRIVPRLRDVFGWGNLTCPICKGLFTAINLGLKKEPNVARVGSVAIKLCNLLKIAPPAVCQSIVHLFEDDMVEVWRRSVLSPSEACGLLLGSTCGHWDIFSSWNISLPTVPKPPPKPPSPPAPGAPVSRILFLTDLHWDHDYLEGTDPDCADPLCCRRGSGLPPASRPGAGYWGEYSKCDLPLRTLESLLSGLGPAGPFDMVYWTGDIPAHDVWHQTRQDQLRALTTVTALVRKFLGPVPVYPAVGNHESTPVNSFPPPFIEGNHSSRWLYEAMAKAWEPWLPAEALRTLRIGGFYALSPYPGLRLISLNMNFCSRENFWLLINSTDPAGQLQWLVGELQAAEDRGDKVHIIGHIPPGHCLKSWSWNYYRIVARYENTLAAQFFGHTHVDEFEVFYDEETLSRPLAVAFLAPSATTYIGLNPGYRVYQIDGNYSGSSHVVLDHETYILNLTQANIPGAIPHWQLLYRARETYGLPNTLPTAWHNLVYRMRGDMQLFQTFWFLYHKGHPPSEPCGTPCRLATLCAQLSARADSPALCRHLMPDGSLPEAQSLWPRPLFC
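Fluorogenic HMU-PC substrate (9 uM final) is turned over by placental ASM in 60 min at 37 C after a 10 min compound preincubation. Reaction ended by alkaline stop (pH 10), with fluorescence read at 386/447 nm.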
TDP1 cell noCPT = qHTS for Inhibitors of human tyrosyl-DNA phosphodiesterase 1 (TDP1): qHTS in cells in absence of CPT; DT40 Tdp1-/- hTDP1 cells, no CPT, ATP luminescence, 48 h; Potency, µM (titrated, usually from 46.2 µM), inactives show at the top dose activity change, negative = growth inhibition, usual class: inhibitors; 420,000 compounds, 15% hits; AID 686978, 2013; further: potency means the concentration at half of the fitted maximal effect; on the % scale 0 is the no-effect control and ±100 the full control effect; nearly all actives have a fitted effect of over 55% in size
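Growth kinetics read by CellTiter-Glo luminescence after ≥48 hr at 37 °C. Cells: DT40 Tdp1-/- stably carrying human TDP1, 400 per well, compound exposure in the absence of CPT (DMSO vehicle).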
TGFb inhibitor = qHTS for Inhibitors of TGF-b. HepG2 CAGA-GFP TGF-b/SMAD3 reporter, GFP fluorescence, 18 h; TGF-beta stimulated, 500 pg/mL final. Potency, µM (series often up to 46.1 µM), for the others: at the top dose activity, negative = inhibition, actives largely listed as inhibitors. 410,000 compounds, 1.2% hits. AID 588855, 2011; further: potency means the concentration at half of the fitted maximal effect; on the % scale 0 is the no-effect control and ±100 the full control effect; nearly all actives have a fitted effect of over 65% in size
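HEPG2 CAGA-GFP, 1000 cells/well; 2 h settle, 37 C; cpd via pin tool; TGF-b 500 pg/mL final; 18 h, 37 C; GFP imaging ex488/em500-530; %Activity normalised to -TGF-b and +DMSO controls; CRC fit, curve class.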
Starred values were filed as active, the others as inactive; ? = inconclusive; / = no result shown; ! = not confirmed by another sample. In the library only some 19% were active in any assay of this set; here they are far more common. Unless noted, the call rests on the fitted dose curve; in most records, active means well fitted curve in the direction sought with a large enough effect; inconclusive means small, poorly fitted or top-dose-only effect, or another doubt; inactive means no such curve, though single readings can be large; an effect the other way counts as inactive or inconclusive.

SMILES	IL1B secr inh	DT40 TDP1 CPT	HepG2 viability	S-ASM inh	TDP1 cell noCPT	TGFb inhibitor
Cc1nc2cc(NS(=O)(=O)c3cccc4cccnc34)ccc2s1	-14	16µM*	-9%	4%	9.2µM*	0%
COc1ccc(CCN2C(=O)CSC2=Nc2ccc(C)cc2C)cc1OC	15	23µM*	-4%	-2%	23µM*	-4%
Cn1nc(C(=O)NNC(=O)CCc2ccccc2Cl)c2ccccc2c1=O	-12	-3%	-17%	-5%	2%	10%
COC(=O)[C@]1(Cc2ccccc2)N[C@H](CN(C)C(=O)COc2ccccc2)[C@@H]2C(=O)N(Cc3ccccc3)C(=O)[C@@H]21	0	21µM*	-23%	-3%	?	?
CC(=O)Nc1ccc(S(=O)(=O)Nc2nc3ccccc3nc2Nc2cccc(S(N)(=O)=O)c2)cc1	6	-5%	-23%	220%	-1%	-1%
COCCCNC(=O)Cn1c(=O)n(-c2ccc(C)c(C)c2)c(=O)c2c3c(sc21)CCCCC3	/	8%	1%	/	-17%	-15%
O=C(NCC(c1ccco1)N1CCN(c2ccccc2)CC1)C(=O)NC1CCCC1 (configuration not stated)	4	?	2%	0%	?	1%
Cc1cccc(N2CCN(S(=O)(=O)c3c(C(=O)N4CCC(C)CC4)c(C)n(C)c3C)CC2)c1C	/	-114%	-24%	/	23µM*	-6%
Oc1ccc(Br)cc1-c1ccnn1-c1ccccc1	-1	21µM*	8%	-4%	10µM*	?
O=C(CCn1cnc2onc(-c3ccc(F)cc3)c2c1=O)N1CCN(c2ccccc2F)CC1	/	?	-77%	/	?	?
Cc1cccn2c(=O)nc(SCC(=O)NCc3ccccc3)nc12	3	?	13%	-4%	?	21%
Cc1nc2c(OCc3ccc(C(F)(F)F)cc3)cccn2c1N(C)C(=O)CCC1CCCC1	-11	?	-92%	/	?	?
Cc1ccccc1C(OCCN(C(C)C)C(C)C)c1ccccc1 (configuration not stated)	-53*	?	-16%	4%	?	4%
CCOC(=O)c1ccc(NC(=O)c2c(NCc3cc(OC)ccc3OC)sc3c2CCC3)cc1	/	16µM*	-30%	/	?	-25%
Cc1cc2c(cc1C)-c1c(ssc1=Nc1ccc(S(N)(=O)=O)cc1)C(C)(C)N2	15	?	-44%	-16%	16µM*	?
O=C1COc2ccccc2C(c2nc3ccccc3[nH]2)N1C1CC1 (configuration not stated)	6	-2%	/	/	-1%	/
Cc1cnc(C(=O)OCC(=O)c2ccc(Cl)cc2)cn1	0	7%	-1%	0%	16%	17%
Cc1cc(=O)[nH]c(SCC(=O)Nc2ccc(S(=O)(=O)N3CCCCC3)cc2)n1	21	-6%	3%	1%	-4%	-13%
CC(C)(C)NC(=O)CN(Cc1ccccc1)S(=O)(=O)c1ccccc1	-74*	-3%	7%	8%	-8%	-12%
CN1CCc2c(sc(N)c2C(=O)c2ccc(Cl)cc2)C1	-3	?	-6%	45%	?	19%
CCN1CCN(C(=O)c2cnn(-c3cccc(Cl)c3)c2C2CCN(C(=O)OC(C)(C)C)CC2)CC1	/	-23%	-26%	/	?	-16%
Cc1cc2c(n1-c1ccc(C(=O)NCc3cccc(Br)c3)cc1)CCC(C)C2 (configuration not stated)	/	?	-32%	/	15µM*	?
COc1cc(C2NC(=O)NC(C)=C2C(=O)OC2CCC(C)CC2)ccc1O (configuration not stated)	-17	-5%	-4%	6%	2%	-20%
COc1ccc(C(O)c2nc(-c3ccc4ccccc4c3)cs2)cc1 (configuration not stated)	15	?	-2%	/	16µM*	-9%
Cc1onc(-c2ccccc2)c1C(=O)NCC(=O)Nc1cc(Cl)ccc1Cl	?	?	-9%	0%	?	-8%
SMILES	IL1B secr inh	DT40 TDP1 CPT	HepG2 viability	S-ASM inh	TDP1 cell noCPT	TGFb inhibitor
CNc1nc(NCc2ccc(N(C)C)cc2)c2sccc2n1	29	18µM*	-34%	/	16µM*	24%
COc1cccc(CNc2nc3cc(-c4cscc4C)sc3c(=O)n2C)c1	-57*	?	-27%	/	21µM*	?
COc1ccccc1C#Cc1cnc2c(c1)C(=O)N([C@H](C)CO)C[C@H](C)[C@@H](CN(C)S(=O)(=O)c1cn(C)cn1)O2	-8	?	-40%	/	?	-4%
CN(C)CCCn1c(=S)[nH]c2ccccc2c1=O	-20	3%	-13%	1%	-11%	4%
CC1=C(C(=O)Nc2ccc(C)cc2)C(c2ccco2)NC(=O)N1 (configuration not stated)	13	-6%	2%	3%	-10%	-8%
CC(C)CS(=O)(=O)c1oc(-c2ccc(F)cc2)nc1S(=O)(=O)c1ccccc1	/	0.41µM*	7.1µM*	/	0.46µM*	3.2µM*
O=C(CSc1ncnc2scc(-c3ccccc3)c12)N1CCN(Cc2ccc3c(c2)OCO3)CC1	-25	?	-29%	3%	13µM*	-8%
Oc1c(Br)cc(Br)cc1/C=N/N1CCN(Cc2ccccc2)CC1	?	?	-4%	-12%	?	1%
COc1cc(CC(=O)Nc2ccc(N3CCOCC3)cc2)cc(OC)c1OC	48	3%	2%	0%	-24%	-1%
O=C(NC1CCCCCCC1)c1ccc2c(c1)OCO2	-25	-27%	-28%	3%	?	1%
